Bioassay records (PubChem BioAssay)
The list is not random: actives were taken first. Their share in the collection is about 12%.
BAZ2B block: qHTS Assay for Inhibitors of BAZ2B | Bromodomain adjacent to zinc finger domain protein 2B (Homo sapiens), Q9UIF8 | AlphaScreen BAZ2B-H3K14Ac peptide displacement | Potency, µM (highest dose often 114 µM), without a hit: top-dose activity change, negative = inhibition, hits mostly inhibitors | hit rate 4.4% among 360,000 | AID 504333, 2011; note: % is set by controls: 0 for no effect and ±100 for the full control effect; nearly all actives have a fitted effect of over 60% in size
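Complex of BAZ2B and biotin-H3K14Ac (50 nM apiece) forms over 30 min at RT, then faces library compounds up to 110 uM for another 30 min; AlphaScreen beads added, 20 min dark incubation, luminescence read.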
JMJD2A Tudor inh: qHTS Assay for Inhibitors of JMJD2A-Tudor Domain; Lysine-specific demethylase 4A (Homo sapiens), O75164; Potency, µM (highest dose often 114 µM), for the others: at the highest dose activity change, negative = inhibition, actives largely listed as inhibitors; AlphaScreen JMJD2A-Tudor / H3K4me3 peptide binding; hit rate 4.4% among 390,000; note: % is set by controls: 0 for no effect and ±100 for the full control effect; nearly all actives have a fitted effect of over 50% in size
HP1b chromo inh: HTS for Inhibitors of HP1-beta Chromodomain Interactions with Methylated Histone Tails; Potency, µM (highest dose often 114 µM), without a hit: top-dose activity change, negative = inhibition, hits mostly inhibitors; hit rate 0.56% among 390,000; AID 540317, 2011; Chromobox protein homolog 1 (Homo sapiens), P83916; AlphaScreen HP1-beta / biotin-H3K9me3 peptide binding; note: nearly all actives have a fitted effect of over 70% in size
Target sequence (P83916 whole entry, looked up): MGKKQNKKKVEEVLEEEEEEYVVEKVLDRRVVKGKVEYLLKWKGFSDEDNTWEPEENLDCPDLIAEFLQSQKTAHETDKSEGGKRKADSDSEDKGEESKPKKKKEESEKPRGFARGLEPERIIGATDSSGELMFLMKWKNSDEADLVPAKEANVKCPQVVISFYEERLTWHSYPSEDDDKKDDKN
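Compound inhibition of the preformed complex between 50 nM HP1-beta and 50 nM biotinylated H3K9me3 peptide was read by AlphaScreen. Buffer was PBS pH 7.4 with 0.01% Tween-20. Incubations ran 30 min at room temperature, with 10 ug/mL donor/acceptor beads.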
L3MBTL1 inh: qHTS Assay for the Inhibitors of L3MBTL1; Lethal(3)malignant brain tumor-like protein 1 (Homo sapiens), Q9Y468; AlphaScreen L3MBTL1–H3K9me1 peptide binding; Potency, µM (titrated, usually from 57.1 µM), inactives show at the highest dose activity, negative = inhibition, actives largely listed as inhibitors; hit rate 0.66% among 230,000; AID 485360, 2010; note: % is set by controls: 0 for no effect and ±100 for the full control effect; nearly all actives have a fitted effect of over 60% in size
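L3MBTL1 50 nM + b-AHA-H3(1-15)K9me1 75 nM, 30 min RT; compound added, 30 min RT; streptavidin donor/Ni-chelate acceptor beads 10 ug/mL each final, 30 min RT dark; AlphaScreen read.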
Sfp inh: qHTS Assay for Inhibitors of Bacillus subtilis Sfp phosphopantetheinyl transferase (PPTase); Biochemical Sfp PPTase activity, qHTS; Potency, µM, without a hit: largest response in the series, negative = inhibition, actives largely listed as inhibitors; hit rate 3.5% among 310,000; 4'-phosphopantetheinyl transferase ffp (Bacillus subtilis), Q9F4F7; AID 1490, 2009;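 note: the enzyme is Sfp with the accession as filed and its product quenches rhodamine fluorescence; 0% = enzyme reaction without inhibitor and -100% = no enzyme wells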
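With Hepes-Na pH 7.6 buffer containing 10 mM MgCl2, Sfp (15 nM) modified BHQ-2-YbbR (12.5 uM) using rhodamine-CoA (5 uM). Two reads 30 minutes apart at 525/598 nm yielded each well's rate.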
G9a inh: qHTS Assay for Inhibitors of Histone Lysine Methyltransferase G9a. AID 504332, 2011. hit rate 8.8% among 350,000. G9a H3K9 monomethylation, AlphaScreen, 2 h. Histone-lysine N-methyltransferase EHMT2 (Homo sapiens), Q96KQ7. Potency, µM (series often up to 102 µM), without a hit: top-dose activity, negative = inhibition, usual class: inhibitors; note: % is set by controls: 0 for no effect and ±100 for the full control effect; nearly all actives have a fitted effect of over 75% in size
Target sequence (Q96KQ7 913-1193 limits assumed): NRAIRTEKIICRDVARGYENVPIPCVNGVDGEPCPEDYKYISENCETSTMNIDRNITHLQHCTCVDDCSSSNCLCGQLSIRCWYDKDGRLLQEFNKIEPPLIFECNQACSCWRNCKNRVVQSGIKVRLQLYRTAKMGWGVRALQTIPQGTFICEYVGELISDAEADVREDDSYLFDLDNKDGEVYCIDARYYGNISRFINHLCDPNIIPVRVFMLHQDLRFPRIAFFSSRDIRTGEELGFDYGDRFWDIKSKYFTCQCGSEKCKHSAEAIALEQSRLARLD
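Chemiluminescent proximity detection of H3K9 monomethylation, read after 10 min bead incubation in the dark. Reaction: 20 nM G9a, 500 nM biotin-H3K9 peptide, 20 uM SAM cofactor, 2 h, room temperature, following 15 min enzyme-compound preincubation.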
* hit, by the source's call; ? = inconclusive; . = not tested or not shown; ! = a repeat was not active; [ ] = remark or other dose. Calls come from the whole dose curve; as a rule, active = well fitted curve in the direction sought with a large enough effect; inconclusive = small, poorly fitted or top-dose-only effect, or another doubt; inactive = no such curve, though single readings can be large; an effect the other way counts as inactive or inconclusive. Potency is the fitted concentration of half-maximal effect.

SMILES	BAZ2B block	JMJD2A Tudor inh	HP1b chromo inh	L3MBTL1 inh	Sfp inh	G9a inh
Cc1cnc(NC(=O)CSc2ncc(-c3ccccc3)n2Cc2ccco2)s1	22µM*	?	-2%	.	5%	?
OCC1CCCN(Cc2ccc(-c3ccccc3)cc2)C1 (stereo unspecified)	?	2.2µM*	?	6%	-10%	.
Cc1ccc2c(c1)c1nnc(SCC(=O)Nc3ccccc3C(F)(F)F)nc1n2CC(=O)O	-16%	-5%[57.1 µM]	40%	5%	10%	-10%
Cc1c(Cl)cccc1NC(=S)NNc1ncc(C(F)(F)F)cc1Cl	-6%	-31%	-12%	.	20%	71µM*
O=C1CC(=C2c3ccccc3-c3ccccc32)C(=O)N1CCCCN1CCN(c2ccccc2)CC1	?	?	-7%	?	-1%	7.9µM*
COc1ccccc1Cn1ccn(CC(=O)Nc2c(C)cc(C)cc2C)c(=O)c1=O	3%	-17%	26%	.	.	-1%[59 µM]
COc1cccc(-n2c(CN3CCN(c4ccccn4)CC3)nc3ccc([N+](=O)[O-])cc3c2=O)c1	56µM*	-32%	-7%[57 µM]	.	14µM*	28µM*
COCCNC(=O)Cc1ccc(Br)cc1	36%	-11%	23%	34%	-4%	31%[12.7 µM]
Cc1ccc(O)c(NC(=O)c2ccco2)c1	11%	-12%	23%	-7%	2%	12%[59 µM]
CCN1C(=O)/C(=C/C=C2/Sc3ccccc3N2CCO)SC1=S	-33%	-18%	-21%	-7%	?	45µM*
S=c1[nH]nc(-c2ccc3ccccc3n2)n1-c1cc(Cl)cc(Cl)c1	-25%	-29%	12%	-15%	-23%	?
Cc1cc(C)c(OCCn2ccnc2)c(C)c1	-31%	-10%	49%	-5%	-7%	3%[59 µM]
CC(C)(C)OC(=O)N1CCC(c2c(C(=O)NCC3CCN(C4CCCC4)C3)cnn2-c2ccccc2Cl)CC1 (stereo unspecified)	-17%	-20%	33%	.	-9%	71µM*
COc1ccc(-n2c(Cc3cccn3C)nnc2SCC(=O)Nc2ccc(F)cc2F)cc1	?	?	-1%	-1%	-5%	40µM*
Cc1cccc(-n2ccnc2SCC(=O)N2CCCc3ccccc32)c1C	50µM*	?	-27%	-9%	12%	?
O=[N+]([O-])c1cc(C(F)(F)F)cc([N+](=O)[O-])c1NCCN1CCNCC1	-28%	-33%	12%	.	12%	11%[0.501 µM]
COC(=O)[C@@]1(Cc2ccc(OC)cc2)[C@H]2c3cc(C(=O)N4CCCC4)n(CCc4c[nH]c5ccc(O)cc45)c3C[C@H]2CN1C(=O)c1ccccc1	?	.	.	-9%	1%	50µM*
COc1ccccc1Nc1nc(N)nc(CSc2nccn2C)n1	-4%	-4%	4%	5%	11%	5%
O=C(COC(=O)c1ccc[nH]c1=O)Nc1cc(S(=O)(=O)N2CCCCC2)ccc1Cl	15%	89µM*	39%	.	6%	-41%
Fc1cccc(CSc2ccc(-c3cccs3)nn2)c1	8%	4%	39%	.	.	8%[59 µM]
Cc1ccc(CNC(=O)CN2C(=O)CSc3ccc(S(=O)(=O)N4CCCC4)cc32)cc1	-24%	-11%	39%	.	.	2%[59 µM]
O=C(NC1CC1)C1Nc2ccc(OC(F)(F)F)cc2C2C=CCC12 (stereo unspecified)	.	-17%	38%	.	.	.
Cc1ccc(CCNC(=O)CCCn2c(=O)c3cccn3c3ccc(F)cc32)cc1	-21%	-16%	17%	.	.	0%[59 µM]
Cc1c(Cl)cccc1NC(=O)Cn1c(CCC(=O)O)ccc1-c1ccc(Cl)cc1	56µM*	35µM*	?	-1%	21%	?
CCN(CC(=O)NCc1ccc(F)cc1)Cc1cc(=O)n2ccsc2n1	-24%	-23%	26%	9%	17%	45µM*
SMILES	BAZ2B block	JMJD2A Tudor inh	HP1b chromo inh	L3MBTL1 inh	Sfp inh	G9a inh
Cn1sccc1=O	-11%	-20%	42%	0%	.	1.8µM*
COc1ccc(N(C)C(=O)c2cn(C)c(=O)c3cc(OC)c(OC)cc23)cc1	-1%	-5%	10%	.	-2%	3%
CCCCC/C=C/C=C1/C(=O)C=C[C@@H]1C/C=C\CCCC(=O)O	.	.	.	.	56µM*!	22µM*!
CCc1ccccc1NC(=S)Nn1cnnc1	-26%	.	.	.	35µM*	10µM*
COc1ccc(Cl)cc1NC(=O)Cn1c(=O)c(-c2ccccc2NC(C)=O)nc2ccccc21	?	-1%	57%	.	.	-30%[59 µM]
CC(O)c1cccc2cc(C(O)CNC(C)(C)C)oc12 (stereo unspecified)	.	.	.	.	7%	.
COc1ccc(N2C(=O)CSC2c2cccs2)cc1 (stereo unspecified)	-8%	-10%	12%	4%	10%	50µM*
CCOC(=O)c1[nH]c2ccccc2c1NC(=O)c1ccccc1OC	79µM*	-29%	5%	.	.	?
CCCn1cnc2cc(NCc3cccc(OC)c3)ccc21	?	?	-23%	-15%	-1%	-4%[12.7 µM]
O=C(/C=C/c1ccccc1[N+](=O)[O-])N1CCCCC1	.	-23%	17%	.	-2%	-42%
CCOC(=O)N1CCc2[nH]c3ccc(C)cc3c2C1	?	?	-35%	-23%	17%	10µM*
Oc1ccc(Cl)cc1-c1cc(-c2ccco2)[nH]n1	40µM*	-36%[11.4 µM]	7.9µM*	-20%	50µM*	?
COC(=O)C/C=C\[C@H](C)[C@H](CO)NS(=O)(=O)c1ccc(C)cc1	.	.	.	.	3%	.
Nc1nn(-c2ccccc2)c(N)c1N=Nc1ccc2c(c1)OCO2	32µM*	50µM*	18µM*	-24%	14%	?
c1ccc2c(N3CCCCC3)nnc(N3CCCCC3)c2c1	3%	.	.	.	25%	-20%[59 µM]
